The record followed here is paper PMC10812921, “Transcriptional Coactivator BOB1 (OBF1, OCA-B) Modulates the Specificity of DNA Recognition by the POU-Domain Factors OCT1 and OCT2 in a Monomeric Configuration”.

For experiment [1], the target named is POU1 (OCT1 POU domain) (human, UniProt P14859 260-458). Description: EMSA-SELEX-seq; no BOB1; 20 mM Tris-HCl pH 7.6, 140 mM NaCl, 10% glycerol, 0.5 mM EDTA, 0.05% Triton X-100, 0.1 mg/mL BSA, 0.1 mg/mL poly(dI-dC), 5 mM DTT, room temperature, 20 min; high values mean tight binding. The note with it: protein: recombinant; dsDNA, one strand shown. The essentials: (§1)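 Tagged POU-domain proteins were produced in E. coli BL21, purified under denaturing conditions and renatured before use. They were mixed at 30 ng with 300 ng of a PCR-amplified double-stranded random 35-nt library, with or without 28 ng coactivator protein, in 20 μL Tris–HCl pH 7.6 binding buffer, incubating 20 min at RT. Complexes cut from native 6% PAGE were eluted and PCR-amplified over four rounds, then sequenced by Illumina, with binding preference taken as the percentage of sequenced 8-mers matching a motif pattern.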
Chain of POU1 (OCT1 POU domain) (P14859 260-458): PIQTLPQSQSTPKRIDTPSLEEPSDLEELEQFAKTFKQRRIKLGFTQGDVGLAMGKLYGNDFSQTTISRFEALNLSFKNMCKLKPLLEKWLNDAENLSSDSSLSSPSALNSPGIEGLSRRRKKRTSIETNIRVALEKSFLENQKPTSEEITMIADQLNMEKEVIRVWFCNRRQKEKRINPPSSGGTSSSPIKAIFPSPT

Experiment [2] deals with T1, POU2 (OCT2 POU domain) (human, UniProt P09086 175-386).
T1 sequence: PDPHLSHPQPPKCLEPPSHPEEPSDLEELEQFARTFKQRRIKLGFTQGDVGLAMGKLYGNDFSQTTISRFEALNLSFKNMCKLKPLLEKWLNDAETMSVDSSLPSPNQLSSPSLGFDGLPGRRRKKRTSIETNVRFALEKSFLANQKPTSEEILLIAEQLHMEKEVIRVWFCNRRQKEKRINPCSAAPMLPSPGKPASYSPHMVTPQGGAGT
Described as above. The following applies: protein: recombinant; dsDNA, one strand shown. The essentials: as §1

Experiment [3] has as its target POU1 (OCT1 POU domain);BOB1 (OBF1, OCA-B) (human;human, UniProt P14859;Q16633 260-458;1-256, |). Description: EMSA-SELEX-seq; with BOB1 (ternary complex band); 20 mM Tris-HCl pH 7.6, 140 mM NaCl, 10% glycerol, 0.5 mM EDTA, 0.05% Triton X-100, 0.1 mg/mL BSA, 0.1 mg/mL poly(dI-dC), 5 mM DTT, room temperature, 20 min; high values mean tight binding. The note with it: protein: recombinant;recombinant; copies: 1;1; dsDNA, one strand shown. The essentials: as §1

For experiment [4], the target named is T2, POU2 (OCT2 POU domain);BOB1 (OBF1, OCA-B) (human;human, UniProt P09086;Q16633 175-386;1-256, |).
T2 sequence 1: T1 sequence
T2 sequence 2: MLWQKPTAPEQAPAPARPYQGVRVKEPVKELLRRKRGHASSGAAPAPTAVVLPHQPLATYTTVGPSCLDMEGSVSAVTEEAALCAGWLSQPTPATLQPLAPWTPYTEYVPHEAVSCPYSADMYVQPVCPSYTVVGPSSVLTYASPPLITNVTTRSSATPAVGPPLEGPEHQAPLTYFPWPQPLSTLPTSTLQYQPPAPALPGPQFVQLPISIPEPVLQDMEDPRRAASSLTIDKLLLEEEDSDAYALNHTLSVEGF
The experiment is described as above. The note with it: protein: recombinant;recombinant; copies: 1;1; dsDNA, one strand shown. The essentials: as §1

For ACAGAAAG, the binding signal in experiment [1] is 0.0297 % of ANNNNAAN 8-mers; in experiment [2], 0.0236 % of ANNNNAAN 8-mers; in experiment [3], 0.0281 % of ANNNNAAN 8-mers; in experiment [4], 0.0239 % of ANNNNAAN 8-mers.

With ATGGCAAA, the binding signal is 0.0774 % of ANNNNAAN 8-mers in experiment [1], 0.057 % of ANNNNAAN 8-mers in experiment [2], 0.113 % of ANNNNAAN 8-mers in experiment [3] and 0.0776 % of ANNNNAAN 8-mers in experiment [4].

With AGTCGAAC, the binding signal is 0.0221 % of ANNNNAAN 8-mers in experiment [1], 0.0224 % of ANNNNAAN 8-mers in experiment [2], 0.0199 % of ANNNNAAN 8-mers in experiment [3] and 0.0239 % of ANNNNAAN 8-mers in experiment [4].

AGTTCAAG: the binding signal in experiment [1] was 0.0297 % of ANNNNAAN 8-mers; in experiment [2], 0.0276 % of ANNNNAAN 8-mers; in experiment [3] it was 0.0359 % of ANNNNAAN 8-mers; in experiment [4] it was 0.0314 % of ANNNNAAN 8-mers.

As for AGACGAAC, the binding signal is 0.0202 % of ANNNNAAN 8-mers in experiment [1], 0.0236 % of ANNNNAAN 8-mers in experiment [2], 0.0137 % of ANNNNAAN 8-mers in experiment [3] and 0.0182 % of ANNNNAAN 8-mers in experiment [4].

On to AAATGAAA, for which the binding signal is 0.15 % of ANNNNAAN 8-mers in experiment [1], 0.133 % of ANNNNAAN 8-mers in experiment [2], 0.21 % of ANNNNAAN 8-mers in experiment [3] and 0.147 % of ANNNNAAN 8-mers in experiment [4].

On to ACTTCAAG, for which the binding signal in experiment [1] was 0.0194 % of ANNNNAAN 8-mers; in experiment [2], 0.0236 % of ANNNNAAN 8-mers; in experiment [3] it was 0.0168 % of ANNNNAAN 8-mers; in experiment [4] it was 0.0256 % of ANNNNAAN 8-mers.

For the sequence AGTTCAAA, the binding signal was 0.0355 % of ANNNNAAN 8-mers in experiment [1], 0.0357 % of ANNNNAAN 8-mers in experiment [2], 0.0386 % of ANNNNAAN 8-mers in experiment [3] and 0.0421 % of ANNNNAAN 8-mers in experiment [4].

On to ATCCGAAT, for which the binding signal in experiment [1] was 0.0542 % of ANNNNAAN 8-mers; in experiment [2], 0.0748 % of ANNNNAAN 8-mers; in experiment [3], 0.0496 % of ANNNNAAN 8-mers; in experiment [4] it was 0.066 % of ANNNNAAN 8-mers.

For ATGGGAAC, the binding signal was 0.0496 % of ANNNNAAN 8-mers in experiment [1], 0.0443 % of ANNNNAAN 8-mers in experiment [2], 0.0488 % of ANNNNAAN 8-mers in experiment [3] and 0.0421 % of ANNNNAAN 8-mers in experiment [4].

Turning to ATTGTAAT, the binding signal in experiment [1] was 0.312 % of ANNNNAAN 8-mers; in experiment [2], 0.357 % of ANNNNAAN 8-mers; in experiment [3], 0.116 % of ANNNNAAN 8-mers; in experiment [4] it was 0.137 % of ANNNNAAN 8-mers.

Turning to ACCGCAAA, the binding signal in experiment [1] was 0.0179 % of ANNNNAAN 8-mers; in experiment [2] it was 0.0167 % of ANNNNAAN 8-mers; in experiment [3], 0.018 % of ANNNNAAN 8-mers; in experiment [4], 0.0124 % of ANNNNAAN 8-mers.

Consider ACTGTAAC, for which the binding signal in experiment [1] is 0.0175 % of ANNNNAAN 8-mers; in experiment [2] it was 0.0224 % of ANNNNAAN 8-mers; in experiment [3], 0.0203 % of ANNNNAAN 8-mers; in experiment [4] it was 0.0165 % of ANNNNAAN 8-mers.

For the sequence ACGGCAAT, the binding signal was 0.0332 % of ANNNNAAN 8-mers in experiment [1], 0.0368 % of ANNNNAAN 8-mers in experiment [2], 0.0336 % of ANNNNAAN 8-mers in experiment [3] and 0.0289 % of ANNNNAAN 8-mers in experiment [4].

For the sequence AATGTAAC, the binding signal in experiment [1] is 0.0591 % of ANNNNAAN 8-mers; in experiment [2], 0.0639 % of ANNNNAAN 8-mers; in experiment [3], 0.046 % of ANNNNAAN 8-mers; in experiment [4] it was 0.0545 % of ANNNNAAN 8-mers.

With ATAGCAAC, the binding signal in experiment [1] is 0.0183 % of ANNNNAAN 8-mers; in experiment [2], 0.0184 % of ANNNNAAN 8-mers; in experiment [3] it was 0.0207 % of ANNNNAAN 8-mers; in experiment [4], 0.0405 % of ANNNNAAN 8-mers.

For the sequence AAATAAAC, the binding signal in experiment [1] was 0.116 % of ANNNNAAN 8-mers; in experiment [2], 0.119 % of ANNNNAAN 8-mers; in experiment [3], 0.142 % of ANNNNAAN 8-mers; in experiment [4], 0.13 % of ANNNNAAN 8-mers.

AAAGGAAC: the binding signal is 0.0435 % of ANNNNAAN 8-mers in experiment [1], 0.0443 % of ANNNNAAN 8-mers in experiment [2], 0.0476 % of ANNNNAAN 8-mers in experiment [3] and 0.0371 % of ANNNNAAN 8-mers in experiment [4].

Take ACGCTAAT: the binding signal in experiment [1] was 0.108 % of ANNNNAAN 8-mers; in experiment [2] it was 0.14 % of ANNNNAAN 8-mers; in experiment [3], 0.046 % of ANNNNAAN 8-mers; in experiment [4], 0.0611 % of ANNNNAAN 8-mers.

Regarding ACTCGAAG, the binding signal was 0.0187 % of ANNNNAAN 8-mers in experiment [1], 0.0207 % of ANNNNAAN 8-mers in experiment [2], 0.0168 % of ANNNNAAN 8-mers in experiment [3] and 0.0182 % of ANNNNAAN 8-mers in experiment [4].

AGATAAAA: the binding signal in experiment [1] was 0.0542 % of ANNNNAAN 8-mers; in experiment [2], 0.057 % of ANNNNAAN 8-mers; in experiment [3] it was 0.0597 % of ANNNNAAN 8-mers; in experiment [4] it was 0.0462 % of ANNNNAAN 8-mers.

Consider AGACAAAC, for which the binding signal in experiment [1] was 0.0313 % of ANNNNAAN 8-mers; in experiment [2], 0.0265 % of ANNNNAAN 8-mers; in experiment [3], 0.0414 % of ANNNNAAN 8-mers; in experiment [4], 0.0322 % of ANNNNAAN 8-mers.

On to AAATTAAA, for which the binding signal is 0.328 % of ANNNNAAN 8-mers in experiment [1], 0.349 % of ANNNNAAN 8-mers in experiment [2], 0.213 % of ANNNNAAN 8-mers in experiment [3] and 0.217 % of ANNNNAAN 8-mers in experiment [4].
